Records with an inconclusive call do not appear. Entries that show only a call come without a potency. A number with no mark means an inactive call. Active and inactive are the calls of the source. Calls follow the shape of the dose curve; as a rule, active = well fitted inhibition curve with a large enough effect in the repeat runs; inconclusive = weak or mixed curves; inactive = no such curve, though single readings can be large or run the other way.
target: Estrogen receptor (Homo sapiens) (UniProt P03372); test: qHTS assay to identify small molecule antagonists of the estrogen receptor alpha (ER-alpha) signaling pathway using the BG1 cell line in the presence of 0.1 nM 17-beta-estradiol (AID 1259244); conditions: VM7Luc4E2 (BG1) ERE-luciferase, antagonist mode, 0.1 nM E2, 22 h; series mostly up to 92.4 µM; also: nearly all actives have a fitted effect of over 50% in size
Excerpt: National Center for Advancing Translational Sciences [NCATS]
NIH Chemical Genomics Center [NCGC]
U.S. Environmental Protection Agency [EPA]
National Institutes of Environmental Health Sciences [NIEHS]
National Toxicology Program [NTP]
U.S. Food and Drug Administration [FDA]
Estrogen receptor (ER), a member of the nuclear hormone receptor plays an important role in development, metabolic homeostasis and reproduction. Two subtypes of ER, ER-alpha and ER-beta, have similar expression patterns with some uniqueness in both types. Endocrine disrupting chemicals (EDCs) and their interactions with steroid hormone receptors like ER causes disruption of normal endocrine function. Therefore, it is important to understand the effect of environmental chemicals in ER signaling pathway. For identifying ER antagonists, VM7Luc4E2 cell line was used to screen against Tox21 compound libraries.
VM7Luc4E2 cell line (provided by Denison MS, University of California) endogenously express full-length ER-alpha and is stably transfected with a plasmid containing four estrogen responsive elements (ERE) upstream of a luciferase reporter gene. The current screening for identification of ER-alpha inhibitors against Tox21 compound libraries used lower concentration (0.1 nM) of 17beta-Estradiol as a stimulator.
Tox21 Assay Protocol Summary:
VM7Luc4E2 cells were cultured in phenol red free assay medium containing 10% charcoal stripped FBS for 5 days prior to the assay. The cells were dispensed at 4,000 cells/well in 4 uL of assay medium into white wall/solid-bottom 1536-well plates (Corning Life Sciences, Corning, NY) using a Multidrop Combi (ThermoFisher Scientific, Waltham, MA) dispenser. After the assay plates were incubated at 37C and 5% CO2 for 24 hr, 23 nL of compounds dissolved in DMSO, positive controls or DMSO only was transferred to the assay plates by a Pintool station (Kalypsys, San Diego, CA). The transfer of compounds was followed by the addition of 1 uL of 0.1 nM (final concentration) agonist (17beta-Estradiol)/assay medium using a Flying Reagent Dispenser (FRD, Aurora Discovery, San Diego, CA). The plates were incubated at 37C and 5% CO2 for 22 hr. For luciferase reporter gene assay, 4 uL of ONE-Glo reagent (Promega Corporation, Madison, WI) was added to each well using the FRD and after 30 min incubation at room temperature luminescence intensity was measured using ViewLux plate reader (PerkinElmer, Shelton, CT).
Potency is read from the fitted curve at half-maximal effect.

Estrogen receptor (Homo sapiens), sequence (P03372 whole entry, looked up): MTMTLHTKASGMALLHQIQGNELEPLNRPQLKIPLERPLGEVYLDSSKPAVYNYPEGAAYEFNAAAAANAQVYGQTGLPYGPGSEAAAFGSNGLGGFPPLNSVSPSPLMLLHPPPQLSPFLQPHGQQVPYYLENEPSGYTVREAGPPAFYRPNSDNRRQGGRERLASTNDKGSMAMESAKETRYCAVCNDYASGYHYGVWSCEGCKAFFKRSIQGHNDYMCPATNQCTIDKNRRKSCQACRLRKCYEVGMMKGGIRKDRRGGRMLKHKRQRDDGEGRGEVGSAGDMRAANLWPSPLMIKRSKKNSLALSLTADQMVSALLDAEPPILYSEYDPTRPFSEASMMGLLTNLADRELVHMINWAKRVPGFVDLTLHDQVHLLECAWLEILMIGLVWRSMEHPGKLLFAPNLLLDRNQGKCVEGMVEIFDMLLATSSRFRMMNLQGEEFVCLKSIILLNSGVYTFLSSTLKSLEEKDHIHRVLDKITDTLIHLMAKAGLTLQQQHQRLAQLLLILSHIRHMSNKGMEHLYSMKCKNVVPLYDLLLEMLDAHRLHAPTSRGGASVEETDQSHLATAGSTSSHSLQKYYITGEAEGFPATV

Row | SMILES | Potency | activity change, negative = inhibition
1 | CN=C(NC#N)NCCSCc1csc(N=C(N)N)n1 | inactive | –
2 | Nc1ccc(S(=O)(=O)Nc2ccccn2)cc1 | inactive | –
3 | C=CCOCC(CO)(COCC=C)COCC=C | inactive | –
4 | CCC(C)(C)C1CCC(=O)CC1 | inactive | –
5 | Cc1ccccc1C(=O)N1CC/C(=N\OS(=O)(=O)O)c2ccc(Cl)cc21 | inactive | –
6 | CC(=O)c1ccc2c(c1)CCCC2 | inactive | –
7 | CC(C)(CO)[C@@H](O)C(=O)NCCCO | inactive | –
8 | CCC(O)C(C)(C)C (stereo not given) | inactive | –
9 | CC(C)CCC(=O)CCC(C)C | inactive | –
10 | CCCCCC(=O)OCC | inactive | –
11 | O=C(Oc1ccccc1C(=O)O)c1ccccc1O | inactive | –
12 | CCOC(=O)CCCCCCCCC(=O)OCC | inactive | –
13 | CCC(=O)c1ccc(O)cc1 | inactive | –
14 | C=C[Si](C)(C)O[Si](C)(C)C=C | inactive | –
15 | C1=C\CC/C=C\CC/1 | inactive | –
16 | Cc1nc2n(c(=O)c1CCN1CCC(C(=O)c3ccc(F)cc3)CC1)CCS2 | 23.7 µM (active) | –
17 | CCCCCCCCCCC | inactive | –
18 | OC[C@@H](O)[C@H](O)[C@@H](O)[C@@H](O)CO | inactive | –
19 | CC(=O)N1CCN(c2ccc(O)cc2)CC1 | inactive | –
20 | CCCCCC1Nc2cc(C(F)(F)F)c(S(N)(=O)=O)cc2S(=O)(=O)N1 (stereo not given) | inactive | –

Row | SMILES | Potency | activity change, negative = inhibition
21 | CC1=NN(c2ccc(S(=O)(=O)O)cc2)C(=O)C1N=Nc1ccccc1 (stereo not given) | inactive | –
22 | C[C@H](CCC(=O)O)[C@H]1CC[C@H]2[C@@H]3[C@H](O)C[C@@H]4C[C@H](O)CC[C@]4(C)[C@H]3C[C@H](O)[C@]12C | inactive | –
23 | Cc1oc(=O)oc1CN1CCN(c2cc3c(cc2F)c(=O)c(C(=O)O)c2n3C(C)S2)CC1 (stereo not given) | inactive | –
24 | CNC(=O)C(c1ccccc1)c1ccccc1 | inactive | –
25 | CCCOC(=O)CCCCC(=O)OCCC | inactive | –
26 | NC(=O)C1(N2CCCCC2)CCN(CCCC(=O)c2ccc(F)cc2)CC1 | inactive | –
27 | CCNC(=O)NCCCOc1cccc(CN2CCCCC2)c1 | inactive | –
28 | CN[C@@H]1[C@H](O)[C@H](NC)[C@H]2O[C@@]3(O)C(=O)C[C@@H](C)O[C@H]3O[C@@H]2[C@H]1O | inactive | –
29 | O=C(O)c1ccccc1C(=O)OCc1ccccc1 | inactive | –
30 | Cc1ccc(C(=O)C(=O)O)cc1C | inactive | –
31 | O=C1OC(=O)c2cc(Oc3ccc4c(c3)C(=O)OC4=O)ccc21 | inactive | –
32 | CC(=O)Nc1ncc([N+](=O)[O-])s1 | inactive | –
33 | Nc1ccc(S(=O)(=O)NC(=O)c2ccccc2)cc1 | inactive | –
34 | C=CCCCCCCCCCCC | – | 8.3% [at 8.39 µM]
35 | NCCc1ccn[nH]1 | inactive | –
36 | CCCCCCCCCCCCOC(C)=O | inactive | –
37 | Nc1cc(C(=O)O)ccc1Cl | inactive | –
38 | CCCCC(=O)N(C)C | inactive | –
39 | CCN(CC)C(=O)C1CN2CCc3cc(OC)c(OC)cc3C2CC1OC(C)=O (stereo not given) | inactive | –
40 | COc1cc2c(Nc3ccc(Br)cc3F)ncnc2cc1OCC1CCN(C)CC1 | inactive | –

Source: PubChem BioAssay (Tox21)
